Measurements: PubChem BioAssay (NCATS)
Results filed as inconclusive are left out. Active and inactive are the calls of the source. Calls come from the whole dose curve; as a rule, active = well fitted inhibition curve with a large enough effect; inconclusive = small, poorly fitted or top-dose-only effect; inactive = flat fitted curve, though single readings scatter.

Experiments:
Assay in all cases: qHTS profiling for inhibitors of Plasmodium falciparum proliferation (AID 504749); note: nearly all actives have a fitted effect of over 60% in size
Conditions in all cases: P. falciparum in erythrocytes, SYBR Green DNA, 72 h; series mostly up to 28.7 µM
CP217 = tested on: CP217
How it was run: (§1)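 Fluorescence of SYBR Green-bound parasite DNA, read at 485/535 nm, served as the growth measure. Infected erythrocytes were cultured with compound 72 h; artemisinin (0.29 uM) and DMSO wells defined the normalization range.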

CP237 = tested on: CP237
How it was run: as §1

CP238 = tested on: CP238
How it was run: as §1

CP247 = tested on: CP247
How it was run: as §1

CP250 = tested on: CP250
How it was run: as §1

CP252 = tested on: CP252
How it was run: as §1

CP256 = tested on: CP256
How it was run: as §1

CP260 = tested on: CP260
How it was run: as §1

CP262 = tested on: CP262
How it was run: as §1

CP265 = tested on: CP265
How it was run: as §1

CP286 = tested on: CP286
How it was run: as §1

CP291 = tested on: CP291
How it was run: as §1

CP201 = tested on: CP201
How it was run: as §1

CP211 = tested on: CP211
How it was run: as §1

CP215 = tested on: CP215
How it was run: as §1

CP266 = tested on: CP266
How it was run: as §1

CP268 = tested on: CP268
How it was run: as §1

CP269 = tested on: CP269
How it was run: as §1

CP297 = tested on: CP297
How it was run: as §1

Measured: Potency
Potency is the fitted concentration of half-maximal effect.

COc1ccc(CN2CCNCC2)c(OC)c1OC
active: CP291 5.1 µM
not listed: CP201 | CP211 | CP215 | CP266 | CP268 | CP269 | CP297
inactive: all other assays above

CCC(=O)O[C@H]1CC[C@H]2[C@@H]3CCC4=CC(=O)CC[C@]4(C)[C@H]3CC[C@]12C
inactive: all assays above

Nc1ccc(N)cc1
inactive: CP237 | CP260 | CP266 | CP286
active: CP247 8.91 µM | CP250 12.6 µM

O=C1NCN(c2ccccc2)C12CCN(CCCOc1ccc(F)cc1)CC2
active: CP237 5.01 µM | CP286 12.6 µM | CP297 12 µM
inactive: CP201 | CP215 | CP252 | CP256 | CP262
